# Compound activity (PubChem)
# VP16 counter: inhibits Gal4-VP16 luciferase reporter, ROR gamma counter-screen | Drosophila S2 Gal4-VP16 UAS-luciferase, luminescence, 20 h | Potency, µM (highest dose often 53.6 µM), for inactives: top-dose activity, negative = inhibition, hits mostly inhibitors | actives 3.5% (n = 310,000) | AID 2546;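 note: Gal4-VP16 expression switched on by copper sulfate through the metallothionein promoter; potency is the fitted concentration of half-maximal effect; nearly all actives have a fitted effect of over 50% in size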
# TDP1 cell CPT: DT40-hTDP1 cell growth loss with CPT; chicken DT40 Tdp1-/-;hTDP1 cells + 20 nM CPT, ATP luminescence, 48 h; actives 12% (n = 420,000); Potency, µM (titrated, usually from 46.2 µM), for the others: at the highest dose activity change, negative = growth inhibition, actives largely listed as inhibitors; note: potency is the fitted concentration of half-maximal effect; nearly all actives have a fitted effect of over 55% in size
#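 Chicken DT40 Tdp1-/- cells stably complemented with human TDP1 were seeded at 400 cells/well in medium containing 20 nM camptothecin, exposed to pin-transferred compounds, and grown at 37 °C for at least 48 hr. Viability was read as ATP luminescence.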
# TDP1 cell noCPT: qHTS for Inhibitors of human tyrosyl-DNA phosphodiesterase 1 (TDP1): qHTS in cells in absence of CPT. AID 686978, 2013. actives 15% (n = 420,000). Potency, µM (series often up to 46.2 µM), for the others: at the highest dose activity change, negative = growth inhibition, actives largely listed as inhibitors. DT40 Tdp1-/- hTDP1 cells, no CPT, ATP luminescence, 48 h; note: potency is the fitted concentration of half-maximal effect; nearly all actives have a fitted effect of over 55% in size
#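 Seeded 400 DT40-hTDP1 cells/well (vehicle DMSO, no 20 nM CPT); pinned compounds; ≥48 hr at 37 °C; CellTiter-Glo luminescence as viability measure.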
# RORgamma inh: ROR gamma (mouse) transcription inhibition | P51450 | Drosophila S2 Gal4-RORgamma UAS-luciferase reporter, 20 h | Potency, µM (highest dose often 53.6 µM), inactives show at the highest dose activity change, negative = inhibition, hits mostly inhibitors | actives 5.4% (n = 310,000) | AID 2551; note: potency is the fitted concentration of half-maximal effect; nearly all actives have a fitted effect of over 60% in size
# Target sequence (P51450 whole entry, looked up, the tested form may be a part): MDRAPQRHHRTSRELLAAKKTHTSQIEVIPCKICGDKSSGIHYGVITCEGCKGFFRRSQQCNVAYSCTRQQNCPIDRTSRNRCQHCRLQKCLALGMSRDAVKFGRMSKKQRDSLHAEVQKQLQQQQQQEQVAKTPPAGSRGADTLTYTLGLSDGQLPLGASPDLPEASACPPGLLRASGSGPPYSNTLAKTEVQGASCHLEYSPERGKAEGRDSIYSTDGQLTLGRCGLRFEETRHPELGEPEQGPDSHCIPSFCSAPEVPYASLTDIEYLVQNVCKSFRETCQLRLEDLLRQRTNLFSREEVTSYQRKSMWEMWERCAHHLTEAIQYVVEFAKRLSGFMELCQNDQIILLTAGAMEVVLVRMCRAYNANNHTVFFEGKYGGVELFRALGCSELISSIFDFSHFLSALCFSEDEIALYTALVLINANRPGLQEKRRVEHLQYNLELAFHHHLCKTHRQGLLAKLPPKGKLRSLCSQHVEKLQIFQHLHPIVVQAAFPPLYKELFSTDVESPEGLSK
#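 Stably transfected Drosophila Schneider cells are the test system, with ROR gamma fused to Gal4 and luciferase under UAS control; luminescence is read after 20 hr of 700 uM copper sulfate induction at ambient temperature.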
# ELG1 repair inh: blocks ELG1-dependent DNA repair in HEK293T cells. HEK293T ELG1-luciferase reporter, luminescence, 16 h; DNA damage induced by 5-fluorouridine. Potency, µM (top dose mostly 46.1 µM), for the others: at the top dose activity change, negative = inhibition, usual class: inhibitors. actives 2.3% (n = 330,000). AID 504467; note: potency is the fitted concentration of half-maximal effect; nearly all actives have a fitted effect of over 55% in size
#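 Step one: seed 2,000 cells per well. Step two: pin-transfer compound or DMSO alongside 5-fluorouridine. Step three: incubate 16 hr, 37 °C, 5% CO2. Step four: add ONE-Glo, wait 30 min, read luminescence.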
# IL-1B inflam inh: inhibitors of inflammasome signaling (IL-1 beta secretion); THP-1 LPS/ATP IL-1B secretion, AlphaLISA, 16 h; stronger effect = lower value; activity change, % at 57.5 µM; actives 4.7% (n = 360,000); AID 743279; in the data active = activity change below about -50%; inconclusive = mostly about -30% to -49%
#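 THP-1 cells pretreated 1 hr with compounds (up to 57.5 uM final), then stimulated with LPS (250 ng/mL final) plus ATP (1.25 mM final); secreted IL-1B measured by AlphaLISA after 16 hr, decreased signal indicating inhibition.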
# Active calls of the source: *; ? = inconclusive; . = no result given; [ ] = another dose, or the depositor's remark. In the library only some 21% were active in any assay of this set; here they are far more common. Unless noted, calls come from the whole dose curve; as a rule, active = well fitted curve in the direction sought with a large enough effect; inconclusive = small, poorly fitted or top-dose-only effect, or another doubt; inactive = no such curve, though single readings can be large; an effect the other way counts as inactive or inconclusive. % is set by controls: 0 for no effect and ±100 for the full control effect.
SMILES,VP16 counter,TDP1 cell CPT,TDP1 cell noCPT,RORgamma inh,ELG1 repair inh,IL-1B inflam inh
Cc1cc(C)nc(OC(C(=O)O)C(OCc2ccccc2)(c2ccccc2)c2ccccc2)n1 (stereo not drawn),-2.3%,-0.3%,3.1%,2.6%,1.7%,22.9
CN1CCN(c2ccc(NC(=O)N3CCc4ccccc43)cc2)CC1,8.91µM*,-1.0%,11.0%,10µM*,?,-20.0
CCn1cc(/C=C(\NC(=O)c2ccccc2)C(=O)NCCCn2ccnc2)c2ccccc21,.,-18.2%,-17.6%,.,.,-22.7
O=C(CCn1cnc2onc(-c3ccc(F)cc3)c2c1=O)N1CCN(c2cccc(Cl)c2)CC1,.,16.4µM*,16.4µM*,.,.,.
O=S(=O)(c1ccc2ccccc2c1)N1CCC(c2nc(-c3ccncc3)no2)CC1,?,16.4µM*,9.2µM*,?,13µM*,-18.0
Cn1cccc1/C=N/NC(=O)c1ccncc1,3.7%,2.6%,-0.7%,?,-3.6%,14.9
Cc1c(O)ccc(/C(Cc2ccc3ccccc3n2)=N\O)c1O,?,20.6µM*,20.6µM*,?,?,-66.8*
CC(=O)c1ccc(F)c(-c2cc(C)cc3c2OC(CNC(=O)c2cccnc2)C3)c1 (stereo not drawn),.,21.4%[9.04 µM],?,.,.,.
COc1ccc(N2CCN(C(=O)Cn3c(=O)c4cccn4c4cccnc43)CC2)cc1,-8.7%,?,-27.5%,4.9%,?,9.0
COCCNC(=O)COC(=O)/C=C/c1c(C)nn(Cc2ccc(Cl)cc2Cl)c1Cl,?,14.6µM*,16.4µM*,31.3%,-20.9%,1.1
CCn1cc(CNC(=O)c2cccc([N+](=O)[O-])c2)cn1,3.9%,7.0%,12.7%,18.2%,0.8%,6.5
Cc1ccc(CCNC(=O)c2oc(=O)c3ccccc3c2-c2ccc(C)cc2)cc1,.,?,23.1µM*,.,.,.
O=C(N(Cc1ccccc1)c1ccccn1)C12CC3CC(CC(C3)C1)C2,9.0%,25.9µM*,16.4µM*,-26.1%,-13.9%,-23.6
C=CCN(Cc1ccc(Br)s1)C(=O)c1ccc(OCc2c(C)noc2C)cc1,.,?,16.4µM*,.,.,-10.7
